Screening results (PubChem)
An excerpt weighted towards active compounds, which were near 0.87% of everything screened.
BLM helicase inh: blocks DNA unwinding by human BLM helicase. recombinant BLM DNA unwinding, fluorescence dequenching. 350,000 compounds, 0.2% hits. P54132. Potency, µM (series often up to 56.1 µM), for inactives: top-dose activity change, negative = inhibition, usual class: inhibitors;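 note: plate controls were vehicle for no effect and no enzyme for full effect; nearly all actives have a fitted effect of over 35% in size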
RECQ1 inh-1: inhibitors of human RECQ1 DNA helicase. RECQ1 DNA unwinding, red fluorescence kinetic read. 240,000 compounds, 0.54% hits. Potency, µM (titrated, usually from 57.3 µM), for inactives: at the top dose activity, negative = inhibition, most hits filed as inhibitors. AID 2549. P46063;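 note: plate controls were vehicle for no effect and no enzyme for full effect; nearly all actives have a fitted effect of over 30% in size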
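50 nM RECQ1T1 preincubated 15 min with compound in Tris pH 8.0 buffer with MgCl2, DTT, Tween-20 and 2.5 ug/ml poly(dI-dC); started with 200 nM TAMRA/BHQ-2 forked duplex and 2 mM ATP. Unwinding read as fluorescence (525/598 nm), two reads 2 h apart.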
WRN helicase inh: inhibitors of human WRN helicase; Potency, µM (doses to about 114 µM), for inactives: at the highest dose activity change, negative = inhibition, actives largely listed as inhibitors; AID 651768; 360,000 compounds, 0.46% hits; Q14191; WRN helicase unwinding, fluorescent forked duplex, kinetic; note: nearly all actives have a fitted effect of over 55% in size
Target sequence (Q14191 whole entry, looked up): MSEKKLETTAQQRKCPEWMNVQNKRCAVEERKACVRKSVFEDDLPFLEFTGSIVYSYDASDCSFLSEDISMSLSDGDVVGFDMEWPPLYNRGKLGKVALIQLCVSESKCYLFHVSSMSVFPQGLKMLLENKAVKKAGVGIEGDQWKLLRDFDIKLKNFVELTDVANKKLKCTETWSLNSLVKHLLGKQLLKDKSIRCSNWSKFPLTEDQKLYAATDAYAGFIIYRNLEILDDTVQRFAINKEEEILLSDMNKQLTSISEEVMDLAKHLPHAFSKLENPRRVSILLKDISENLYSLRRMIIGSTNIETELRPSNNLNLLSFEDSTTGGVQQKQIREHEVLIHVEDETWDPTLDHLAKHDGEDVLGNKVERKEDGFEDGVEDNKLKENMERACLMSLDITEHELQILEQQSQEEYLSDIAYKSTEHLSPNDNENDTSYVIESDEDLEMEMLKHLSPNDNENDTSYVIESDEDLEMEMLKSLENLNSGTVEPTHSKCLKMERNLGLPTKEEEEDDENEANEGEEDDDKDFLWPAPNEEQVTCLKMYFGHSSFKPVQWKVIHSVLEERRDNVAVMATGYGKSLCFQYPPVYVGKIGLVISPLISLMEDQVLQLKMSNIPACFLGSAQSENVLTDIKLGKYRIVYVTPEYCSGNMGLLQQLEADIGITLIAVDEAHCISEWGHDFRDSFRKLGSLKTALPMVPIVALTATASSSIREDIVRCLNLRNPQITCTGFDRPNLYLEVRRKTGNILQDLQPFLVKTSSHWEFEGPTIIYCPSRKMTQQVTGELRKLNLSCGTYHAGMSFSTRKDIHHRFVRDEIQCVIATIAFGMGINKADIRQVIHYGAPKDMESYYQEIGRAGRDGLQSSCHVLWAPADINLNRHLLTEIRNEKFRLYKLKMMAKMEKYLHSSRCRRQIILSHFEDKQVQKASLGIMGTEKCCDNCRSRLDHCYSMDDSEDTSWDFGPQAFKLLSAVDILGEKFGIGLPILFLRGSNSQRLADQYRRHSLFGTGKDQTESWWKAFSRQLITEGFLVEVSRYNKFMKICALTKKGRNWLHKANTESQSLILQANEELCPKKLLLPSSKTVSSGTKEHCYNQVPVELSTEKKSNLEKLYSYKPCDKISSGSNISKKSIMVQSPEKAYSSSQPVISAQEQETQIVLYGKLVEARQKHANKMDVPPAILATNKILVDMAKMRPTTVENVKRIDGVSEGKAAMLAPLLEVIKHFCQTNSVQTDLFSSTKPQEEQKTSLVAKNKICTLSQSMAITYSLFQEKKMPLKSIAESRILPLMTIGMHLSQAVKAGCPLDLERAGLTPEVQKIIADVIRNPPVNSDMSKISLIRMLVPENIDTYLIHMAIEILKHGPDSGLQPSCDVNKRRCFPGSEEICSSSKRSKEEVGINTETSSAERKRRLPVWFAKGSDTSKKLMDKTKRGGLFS
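Primary qHTS, 1536-well format. 20 nM WRN + compound, 15 min RT; start with 100 nM forked fluorophore/quencher duplex, 2 mM ATP (final); kinetic read ex 525/em 598 nm.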
FEN1 inh: inhibitors of human flap endonuclease 1; P39748; AID 588795; 390,000 compounds, 0.35% hits; Recombinant FEN1 flap cleavage, fluorescence, 15 min; Potency, µM (top dose mostly 114 µM), without a hit: top-dose activity change, negative = inhibition, actives largely listed as inhibitors; note: nearly all actives have a fitted effect of over 65% in size
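In this screen, 50 nM flap DNA substrate was added to 10 nM FEN1 pretreated with compound for 15 min at room temperature; cleavage was followed with reads at 0 and 15 min, and Hill fitting gave concentration–response parameters.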
APEX1 inh: inhibitors of human APE1 endonuclease | P27695 | recombinant APE1, TAMRA/BHQ-2 abasic DNA cleavage fluorescence | Potency, µM (doses to about 65.8 µM), for inactives: top-dose activity change, negative = inhibition, hits mostly inhibitors | 350,000 compounds, 0.35% hits;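 note: plate controls were vehicle for no effect and reference inhibitor for full effect; nearly all actives have a fitted effect of over 55% in size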
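APE1 at 0.75 nM final was preincubated with compound 15 min at room temperature, then 50 nM double-stranded THF abasic-site substrate (5'-TAMRA/3'-BHQ-2) was added. Fluorescence (ex 525/em 598 nm) was read kinetically; third-minus-first read gave activity.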
RECQ1 conf: confirmation of human RECQ1 helicase inhibitors | shares compounds with RECQ1 inh-1 | RECQ1 helicase DNA unwinding, fluorescence | Potency, µM (doses to about 229 µM), for the others: at the highest dose activity change, negative = inhibition, actives largely listed as inhibitors | 610 compounds, 28% hits | AID 2708; note: nearly all actives have a fitted effect of over 45% in size
RECQ1 ADP FP: displaces ADP in a fluorescence polarization counter-screen for RECQ1 hits; Potency, µM (doses to about 228 µM), for inactives: at the highest dose activity change, negative = inhibition, most hits filed as inhibitors; shares compounds with RECQ1 inh-1; 530 compounds, 27% hits; AID 2711; ADP fluorescence polarization displacement counterscreen; note: nearly all actives have a fitted effect of over 45% in size
RECQ1 inh-2: RECQ1 helicase inhibition confirmed, round 2; 1,100 compounds, 15% hits; shares compounds with RECQ1 inh-1; recombinant RECQ1 DNA unwinding, red fluorescence; Potency, µM (series often up to 119 µM), for inactives: at the highest dose activity, negative = inhibition, usual class: inhibitors; note: nearly all actives have a fitted effect of over 50% in size
Starred values were filed as active, the others as inactive; i = inactive; ? = inconclusive; / = no result shown; ! = not confirmed by another sample; [ ] = dose if it differs, or a comment. Calls come from the whole dose curve; as a rule, active = well fitted curve in the direction sought with a large enough effect; inconclusive = small, poorly fitted or top-dose-only effect, or another doubt; inactive = no such curve, though single readings can be large; an effect the other way counts as inactive or inconclusive. Unless noted, % is set by controls: 0 for no effect and ±100 for the full control effect; potency is the fitted concentration of half-maximal effect.

SMILES	BLM helicase inh	RECQ1 inh-1	WRN helicase inh	FEN1 inh	APEX1 inh	RECQ1 inh-2	others
CC1(C)Cc2c(C#N)c(N)n(-c3ccccc3)c(=S)c2CO1	-7%	-3%	0%	-2%	-1%	/
Cn1c(SCC(=O)NCC2CCCO2)nc2scc(-c3ccccc3)c2c1=O (centres undefined)	/	/	-3%	-4%	24%	/
CCc1oc(C(=O)O)cc1CN(CC)CC	-3%	1%	-8%	-7%	6%	/
CC(C)N(Cc1ccccc1)C(=O)C1CCCN(c2ncnc3onc(-c4ccc(F)cc4)c23)C1 (centres undefined)	3%	/	/	3%	/	/
O=C(c1ccc(Nc2nccc(-c3cc4ccccc4s3)n2)cc1)N1CCC(N2CCCC2)CC1	?	?	/	/	-7%	25µM*
CN1CCN(S(=O)(=O)c2ccc(NC(=S)NC(=O)C3CCCCC3)cc2)CC1	-2%	?	-6%	-4%	-3%	-17%
Cc1cccc(NC(=O)CN2C(=O)CCc3ccccc32)c1C	-6%	/	/	3%	/	/
CC(C)CC(=O)Nc1ccc(C(=O)Cn2nc(C(=O)O)c3ccccc3c2=O)cc1	-4%	1%	-7%	-12%	5%	/	RECQ1 conf=5%;RECQ1 ADP FP=20%
CC1(C)S[C@@H]2[C@H](NC(=O)Cc3ccccc3)C(=O)N2[C@H]1C(=O)O (tested in a mixture with another compound)	/	/	/	/	-1%	/
CCCOc1ccc(Cc2nn3c(=O)/c(=C/c4ccco4)sc3nc2=O)cc1	-4%	25µM*	56µM*	?	?	?
CCO[C@H]1OC(C(=O)N2CCN(Cc3ccc4c(c3)OCO4)CC2)=C[C@@H](c2csc3ccccc23)[C@@H]1CCCO	-10%	-17%	0%	-26%	-2%	/
COc1ccccc1-n1c(SCC(=O)Nc2cccc3ccccc23)nc(O)cc1=O	-18%	?	-21%	3%	-6%	-12%
COc1ccc(Cl)cc1C(=O)Nc1cccc(-c2ccc3nncn3n2)c1	-12%	?	-13%	-33%	?	?
Cc1ccc(/C=C/C(=O)Nc2nc3ccccc3[nH]2)cc1	-6%	-5%	-12%	-1%	-7%	/
COc1cc(C(=O)N/N=C/c2ccc3c(c2)c2ccccc2n3C)ccc1O	-7%	/	-7%[11.6 µM]	-24%	10%	/
COc1ccc(NC(=O)CSc2nc(O)cc(=O)n2-c2ccccc2OC)cc1	-25%	?	-24%	-18%	-7%	-18%
Cc1ccc(/C=C2\SC(=S)N(Cc3ccccc3)C2=O)o1	-10%	18µM*	-13%	1%	-3%	/	RECQ1 conf=?;RECQ1 ADP FP=34%[91.9 µM]
CC1=C(c2ccc(C)cc2)S(=O)(=O)N(Cc2ccc(C(=O)Nc3ccc(F)cc3C)cc2)C1=O	-4%	/	/	7%	/	/
O=C(O)CC/C(=N/NC(=O)c1cn(-c2ccccc2)nc1-c1ccccc1)C(=O)O	7%	i	-4%[57.1 µM]	5%	3%	/	RECQ1 conf=3%;RECQ1 ADP FP=-7%
CCc1nnc(NC(=O)c2sc3nc4c(cc3c2N)CCCCCC4)s1	-21%	?	-10%[11.6 µM]	-1%	1%	?
Cc1cc2nc3c(=O)[nH]c(=O)nc-3n(CC(O)C(O)C(O)CO)c2cc1C (centres undefined)	-5%	35µM*!	/	/	?	/	RECQ1 conf=112µM*;RECQ1 ADP FP=45µM*
S=c1[nH]nc(-c2cc(-c3ccco3)[nH]n2)n1-c1ccccc1Cl	5%	7.9µM*	50µM*	?	14µM*	/	RECQ1 conf=15%[114 µM];RECQ1 ADP FP=?
Cc1c(Cl)cccc1NC(=O)Nc1ccc2snnc2c1	-5%	/	/	8%	/	/
CCNC(=O)COC(=O)c1cc(-c2ccco2)nc2ccccc12	?	28µM*	-21%[11.6 µM]	?	25µM*	?
CN(C)C(=O)CSc1ncnc2scc(-c3ccccc3)c12	9%	?	-3%	-5%	8%	-7%
